Data published in PubChem BioAssay (NCATS).
Values joined by “and” are separate entries in the source; they are usually repeats but may differ in a detail not shown here. Equal values may be shown once. Inconclusive results are not listed. Active and inactive are the calls of the source. Calls come from the whole dose curve; as a rule, active = well fitted curve in the direction sought with a large enough effect; inconclusive = small, poorly fitted or top-dose-only effect, or another doubt; inactive = no such curve, though single readings can be large; an effect the other way counts as inactive or inconclusive.

How the values were obtained:
[1] = molecular target: Cellular tumor antigen p53 (Homo sapiens) (UniProt P04637); experiment: Primary qHTS for small molecule compounds that upregulate eGFP-tagged delta133p53alpha (in N-terminal) cells. (AID 2060322); conditions: NCI-H358 eGFP-delta133p53alpha fluorescence, 24 h; activation: active compounds read high; note: nearly all actives have a fitted effect of over 75% in size;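 for activation: series mostly up to about 56 µM; 0% = DMSO vehicle and 100% = reference activator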
In short: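 NCI-H358 cells pre-induced 24 h with 10 ng/ml doxycycline to express N-terminal eGFP-delta133p53alpha, then dosed 24 h at 37C without doxycycline; fixed, Hoechst-stained, GFP intensity by laser scanning cytometry, normalized to DMSO (0%) and 57.5 uM 5-azacytidine (100%).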

[2] = BET inhibitor-based combinations targeting novel dependencies in MECOM-rearranged (r) AML: SET-2 cell line (AID 2202231); conditions: SET-2 AML cells viability, CellTiter-Glo luminescence, 48 h; viability: active compounds read low, concentration not given here; note: nearly all actives have a fitted effect of over 35% in size;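 for viability: plate controls were DMSO treated cells for no effect and wells without cells for full effect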
In short: (§1)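 A 48 hr incubation preceded viability reading by CellTiter-Glo, with 15 min room-temperature development. Dose series had 11 points; normalization used DMSO and empty wells; AUC was computed and mean-centered per line as Z-AUC.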

[3] = BET inhibitor-based combinations targeting novel dependencies in MECOM-rearranged (r) AML: MV-4-11 cell line (AID 2202233); note: nearly all actives have a fitted effect of over 45% in size
In short: (§2)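 Each compound is tested in an 11-point concentration series against 500 seeded cells/well for 48 hr. The luminescent viability signal is normalized to DMSO and blank wells, then reduced to AUC and a cell-line-centred Z-AUC.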

[4] = BET inhibitor-based combinations targeting novel dependencies in MECOM-rearranged (r) AML: HNT-34 cell line (AID 2202234); note: nearly all actives have a fitted effect of over 35% in size
In short: as §2

[5] = BET inhibitor-based combinations targeting novel dependencies in MECOM-rearranged (r) AML: UCSD-AML1 cell line (AID 2202235); note: nearly all actives have a fitted effect of over 40% in size
In short: as §2

[6] = BET inhibitor-based combinations targeting novel dependencies in MECOM-rearranged (r) AML: AML-191 cell line (AID 2202236; note: nearly all actives have a fitted effect of over 35% in size)
In short: as §1

[7] = BET inhibitor-based combinations targeting novel dependencies in MECOM-rearranged (r) AML: AML-194 cell line (AID 2202237; note: nearly all actives have a fitted effect of over 40% in size)
In short: as §1

[8] = BET inhibitor-based combinations targeting novel dependencies in MECOM-rearranged (r) AML: OCI-AML3 cell line (AID 2202232); conditions: Potency: OCI-AML3 viability; note: nearly all actives have a fitted effect of over 35% in size
In short: as §1
Potency is the fitted concentration of half-maximal effect.

Sequence of Cellular tumor antigen p53 (Homo sapiens) (P04637 whole entry, looked up): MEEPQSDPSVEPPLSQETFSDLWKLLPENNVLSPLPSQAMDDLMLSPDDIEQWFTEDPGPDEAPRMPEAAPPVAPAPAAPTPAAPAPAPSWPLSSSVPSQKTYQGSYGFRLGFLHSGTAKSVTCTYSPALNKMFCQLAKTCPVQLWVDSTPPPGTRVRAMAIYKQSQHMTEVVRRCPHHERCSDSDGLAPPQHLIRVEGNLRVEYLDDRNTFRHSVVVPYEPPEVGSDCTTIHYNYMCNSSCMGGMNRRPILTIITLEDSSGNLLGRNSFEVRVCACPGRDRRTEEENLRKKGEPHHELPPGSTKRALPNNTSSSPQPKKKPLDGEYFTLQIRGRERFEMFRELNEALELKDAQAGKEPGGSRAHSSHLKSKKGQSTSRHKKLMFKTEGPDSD

COC1CCC(C(=O)c2ccc3nc4c(cc3c2)CCCO4)CC1 (stereo unspecified)
inactive: activation [1] -1.02% | viability [2] 105% | Potency [3] | Potency [4] | Potency [5] | Potency [6]

O=C(O)CCNC(=O)c1ccc(N=Nc2ccc(O)c(C(=O)O)c2)cc1
inactive: activation [1] -19.8% and -1.86% | viability [2] 118% | Potency [3] | Potency [4] | Potency [5] | Potency [6] | Potency [7]

Cc1ccc(S(=O)(=O)NC(=O)NN2CC3CCCC3C2)cc1 (stereo unspecified)
inactive: activation [1] 8.47% and 8.97% | viability [2] 120% | Potency [3] | Potency [4] | Potency [5] | Potency [7]

O=c1cc(-c2ccccc2)oc2cc(O)cc(O)c12
active: Potency [3] 16.6 µM | Potency [4] 23.5 µM
inactive: activation [1] 3.3% | viability [2] 85.1%

Fc1ccc(Cl)cc1-c1nc(Nc2ccncc2)c2nccnc2n1
inactive: activation [1] 0.772% | viability [2] 110% | Potency [3] | Potency [4] | Potency [6] | Potency [7]

Cn1c(=O)c2c(ncn2CC(O)CO)n(C)c1=O (stereo unspecified)
inactive: activation [1] 5.02% and 16.6% | viability [2] 118% | Potency [3] | Potency [4] | Potency [5] | Potency [6] | Potency [7]

CN(C)CCN1C(=O)c2cccc3cc(N)cc(c23)C1=O
active: Potency [1] 34.3 µM | Potency [2] 14.8 µM | Potency [3] 3.72 µM | Potency [4] 10.5 µM | Potency [6] 13.2 µM | Potency [7] 16.6 µM

CCOC(=O)O[C@]1(C(=O)OCCl)CC[C@H]2[C@@H]3CCC4=CC(=O)C=C[C@]4(C)[C@H]3[C@@H](O)C[C@@]21C
inactive: activation [1] -7.34% | Potency [3] | Potency [4] | Potency [7]
active: Potency [2] 1.05 µM

Cc1cc2c(cc1CC(=O)c1sccc1S(=O)(=O)Nc1onc(C)c1Cl)OCO2
inactive: activation [1] -10% and -11% | viability [2] 68.3% | Potency [3] | Potency [4] | Potency [6]

O=[N+]([O-])c1ccc(Nc2ccccc2-c2ccccc2)c2nonc12
inactive: Potency [5]
active: Potency [1] 9.68 µM | Potency [2] 20.9 µM | Potency [3] 26.3 µM | Potency [4] 23.5 µM | Potency [6] 20.9 µM

CCOC(=O)[C@H](CCc1ccccc1)N[C@@H](C)C(=O)N1CCC[C@H]1C(=O)O
inactive: activation [1] 0% | viability [2] 92.2% | Potency [3] | Potency [4] | Potency [5] | Potency [6] | Potency [7]

CNC(=O)Nc1ccc(-c2nc(N3CC4CCC(C3)O4)c3cnn(C4CCC5(CC4)OCCO5)c3n2)cc1
active: Potency [2] 0.263 µM | Potency [3] 0.166 µM | Potency [5] 0.0295 µM | Potency [6] 0.0295 µM
inactive: activation [1] 8.27%

COC(c1ccccc1)(c1ccccc1)[C@H](Oc1nc(C)cc(C)n1)C(=O)O
inactive: activation [1] -19.8% and -2.24% | viability [2] 106% | Potency [3] | Potency [4] | Potency [5] | Potency [7]

CC(C)Oc1ccc2c(=O)c(-c3ccccc3)coc2c1
inactive: activation [1] -6.21% and -9.21% and 6.6% | viability [2] 108% | Potency [3] | Potency [4] | Potency [7]

C[C@]12C=CC(=O)C=C1CC[C@@H]1[C@@H]2C(=O)C[C@@]2(C)[C@H]1CC[C@]2(O)C(=O)CO
inactive: activation [1] -20.1% and 2.21% | viability [2] 109% | Potency [3] | Potency [4] | Potency [6] | Potency [7]

COc1cc([C@H]2Oc3cc([C@H]4Oc5cc(O)cc(O)c5C(=O)[C@@H]4O)ccc3O[C@@H]2CO)ccc1O
inactive: activation [1] -20.1% | viability [2] 119% | Potency [7]

CCC(c1ccc(O)cc1)C(CC)c1ccc(O)cc1 (stereo unspecified)
inactive: activation [1] 3.07% | viability [2] 99.8% | Potency [4]

COc1ccc(-c2coc3cc(O)cc(O)c3c2=O)cc1
inactive: activation [1] 22.8% | viability [2] 45.9% | Potency [5] | Potency [6] | Potency [7]

COc1ccc(Nc2nccc(NCCO)n2)cc1
inactive: activation [1] 25.6% | viability [2] 106% | Potency [4] | Potency [5] | Potency [6] | Potency [7]

CCCCOCCOc1nc(-c2ccc(C(=O)O)c(F)c2)sc1C
active: Potency [6] 2.63 µM
inactive: activation [1] 13.4% | viability [2] 85.8% | Potency [5] | Potency [7]

CO[C@@H]1[C@H](N(C)C(=O)c2ccccc2)C[C@H]2O[C@]1(C)n1c3ccccc3c3c4c(c5c6ccccc6n2c5c31)C(=O)NC4
inactive: activation [1] 25.1%
active: Potency [8] 3.32 µM
